Compound activity: PubChem, Broad Institute
Hits are enriched below; roughly 3.4% of the tested compounds scored in any of these assays.
Wnt act = Wnt/beta-catenin pathway activation; 300,000 tested, 1.2% active; activation, % at 9.35 µM; Wnt/beta-catenin reporter cell assay, activator, plate reader; in the data active means activation above about 30%, passing the limit was not always enough; inconclusive means no clear call, values can overlap the other calls
esBAF inh = inhibitors of esBAF chromatin remodeling in mouse ES cells; Bmi1-luciferase knock-in reporter, 24 h; 100% = twice the neutral-well signal; reporter increase, % at 12.5 µM; 350,000 tested, 2% active; in the data active means activation above about 40%; inconclusive means no clear call, values can overlap the other calls;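 further: a rise in the Bmi1 reporter signal indicates esBAF inhibition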
HIV Env fusion = inhibitors of HIV Env-mediated cell fusion; HeLa-JRFL Env/CEM21 cell fusion, luciferase; inhibition, % at 12.3 µM; 360,000 tested, 1.1% active;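 active means mean replicate inhibition score of at least 50 and every replicate individually at or above 50; inconclusive means only one of the two criteria met; inactive means mean below 50 and not all replicates reaching 50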
MITF TRPM1 HTS = MITF TRPM1 promoter activation in melanoma cells; SK-MEL-5 TRPM1-promoter luciferase, 24 h; % of positive control, neutral wells = 0; activation, % at 12.5 µM; 300,000 tested, 0.75% active;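 active means mean activation of at least 80% with every replicate also reaching 80%; inconclusive means mean reaches 80% but some replicate falls short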
miR-122 sensor = miR-122 inhibition in Huh7 cells; Huh7 miR-122 Renilla luciferase sensor, 48 h; neutral wells = 0, positive control = 100; 340,000 tested, 0.3% active; activation (reporter increase), % at 12.5 µM;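 active means mean replicate activation score at least 90 and every replicate individually at or above 90; inconclusive means only one of the two criteria met; inactive means neither criterion met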;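 further: higher luciferase means less miR-122 activity so hits act as miR-122 inhibitors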
A number is an active result; i = inactive; ? = inconclusive; nt = no result given.

SMILES	Wnt act	esBAF inh	HIV Env fusion	MITF TRPM1 HTS	miR-122 sensor
O=C(NC1CCCCC1)c1cc(-c2ccccc2O)on1	i	83.4	i	123.6	i
Cc1ccc(S(=O)(=O)N2CCC(=O)N(CCOC(=O)Nc3cccc(Cl)c3)CC2)cc1	i	i	92	i	i
CNC(=O)C1CCC(=O)N1Cc1ccccc1Cl (centres undefined)	nt	i	i	i	i
CC1CCN(C(=O)Nc2ccc3nsnc3c2)CC1	nt	?	nt	100	i
CC(=O)C1=C(C)N(Cc2ccc(Br)cc2)C(=S)NC1c1cccc(Cl)c1 (centres undefined)	i	nt	70.0	nt	nt
C[C@@H]1CN([C@@H](C)CO)C(=O)c2cc(-c3ccccc3F)cnc2O[C@H]1CN(C)C(=O)NC1CCCC1	nt	i	i	nt	i
Cc1ccc(S(=O)(=O)N(C)C)cc1NC(=O)COc1ccccc1C(=O)Nc1ccccc1	i	i	74.0	i	nt
COc1ccc(C(=O)CSC2=C(C#N)C3(CCCCC3)C(C#N)=C(N)N2)cc1	nt	i	76.3	i	i
COc1ccc(-c2cc3ccc(OCC(C)=O)cc3oc2=O)cc1OC	i	47	i	92	i
COc1cccc(-c2ccc3c(c2)[C@H]2[C@H](CCN2C(=O)CN2CCOCC2)[C@@H](CO)N3)c1	nt	i	nt	nt	i
C(=N\Nc1nc2ccccc2[nH]1)/c1ccc2ncccc2c1	i	i	i	nt	i
O=C1c2ccccc2NC(c2ccc(-c3ccccc3F)o2)N1O (centres undefined)	?	i	i	?	i
CNC[C@@H]1Oc2ccc(NC(=O)Cn3cnnn3)cc2CC(=O)N([C@@H](C)CO)C[C@@H]1C	nt	i	nt	nt	i
O=C(C[C@H]1CC[C@@H]2[C@H](COC[C@@H](O)CN2Cc2cccc(-c3ccncc3)c2)O1)N1CCN(c2ccccc2)CC1	nt	i	nt	nt	i
O=C(Nc1ccc(Cl)cc1)c1ccc(CN2CCc3ccccc3C2)cc1	i	49	i	i	i
O=C(N[C@@H]1CC[C@@H](CCNS(=O)(=O)c2ccccc2)O[C@H]1CO)c1cccc(F)c1	nt	i	i	nt	nt
O=C(O)c1ccc(N/N=C/C(Br)=C/c2ccccc2)cc1	i	74.3	i	i	i
Cc1ccc(NCc2nc3ccccc3n2C)c(C)c1	40	i	i	i	i
C/C(=N\Nc1ccc(Cl)cc1)c1ccccn1	nt	48	i	i	nt
COc1ccc(NC(=O)Nc2cccc3c2O[C@@H](CN(C)Cc2ccc(C(F)(F)F)cc2)[C@@H](C)CN([C@@H](C)CO)C3=O)cc1	nt	i	i	nt	i
CCOC(=O)/C(=C/c1ccc(N2CCC(c3ccccc3)=N2)cc1)C(C)=O	nt	nt	nt	i	nt
Cc1cnc(C(=O)N(c2ccc(N3CCOCC3)cc2)C2C(=O)Nc3ccccc3N=C2c2ccc3c(c2)OCO3)cn1 (centres undefined)	i	i	i	nt	i
Oc1c(/C=N/c2ccccn2)sc2ccccc12	52	?	i	i	i
c1ccc(CSc2ccc(-c3ccccn3)nn2)nc1	i	nt	i	i	nt
CCN(CC)c1ccc(C(=C2C=CC(=[N+](CC)CC)C=C2)c2ccc(N(CC)CC)cc2)cc1	i	i	62.1	nt	i
SMILES	Wnt act	esBAF inh	HIV Env fusion	MITF TRPM1 HTS	miR-122 sensor
CN1C(=O)c2cc(NC(=O)C3CCOCC3)ccc2OC[C@H]2O[C@@H](CC(=O)NCc3ccc4c(c3)OCO4)CC[C@@H]21	nt	i	i	nt	nt
COc1ccc(C)cc1S(=O)(=O)NC1CCCCCC1	i	i	i	i	101.0
CNC(=O)[C@@]1(C)C=C[C@@H](Cc2ccccc2)N1C(=O)OC	i	i	i	i	132.9
CC(C)(C)NC(=O)c1cccc(NC(=O)c2ccc3c(c2)C(=O)N(C(C)(C)C)C3=O)c1	i	i	i	i	i
C[C@H]1CN([C@@H](C)CO)C(=O)c2cc(NS(=O)(=O)c3ccc(Cl)cc3)ccc2O[C@@H]1CN(C)S(=O)(=O)c1ccc(Cl)cc1	nt	i	i	nt	i
O=C(O)CC(c1ccc(Cl)cc1)N1Cc2ccccc2C1=O (centres undefined)	i	i	i	i	i
Cc1ccc(S(=O)(=O)N(C)C[C@@H]2Oc3ccc(NS(=O)(=O)c4cccs4)cc3C(=O)N([C@H](C)CO)C[C@@H]2C)cc1	nt	i	i	nt	i
COc1ccc(-c2ccc(SCc3ccccn3)nn2)cc1OC	i	i	i	i	i
COc1cccc(NC(=O)N2C[C@@H](O)COC[C@H]3O[C@@H](CC(=O)NCc4ccccc4F)CC[C@@H]32)c1	nt	i	nt	nt	i
N#CC1CC(c2ccccc2)=NN1c1ccccc1[N+](=O)[O-] (centres undefined)	i	52	i	i	i
CO[C@@H]1CN(C)C(=O)c2cc(NC(C)=O)ccc2OC[C@@H](C)N(C(=O)c2ccccc2F)C[C@H]1C	nt	i	nt	nt	i
CNC[C@H]1OCCCC[C@H](C)Oc2ccc(NC(=O)Nc3c(C)noc3C)cc2C(=O)N([C@@H](C)CO)C[C@H]1C	nt	i	i	nt	i
COc1ccc(OC)c(NC(=O)NCCc2cccc(Cl)c2)c1	60.1	nt	i	i	nt
Cn1nc(C(C)(C)C)cc1NC(=O)C1(C)CCN1C(=O)CCc1ccccc1 (centres undefined)	i	i	i	nt	i
N#Cc1ccc(-c2nc3c4ccccc4ccn3c2Cc2ccsc2)cc1	i	nt	i	nt	nt
O=C(Nc1ccc(O)cc1)c1cc2ccccc2c(=O)s1	i	49	i	100	i
CCCCc1nc2cc(C(=O)N3CCCCC3CC(=O)OCC)ccc2o1 (centres undefined)	i	56	i	i	i
CCCn1nc(C(=O)Nc2ccc3nc(N4CCOCC4)sc3c2)ccc1=O	i	i	85.3	i	nt
COc1ccc(-c2cc(C(=O)NC3CCCCC3)no2)cc1OC	i	i	i	i	nt
C/C(=N\NC(=O)c1cc(C)nc2ccccc12)c1ccccn1	i	i	61	i	nt
Cc1cccc(NNC(=O)C(=O)NNc2cccc(C)c2)c1	i	nt	i	nt	i
CCOC(=O)c1ccc(NC(=O)N2CCCCCC2)cc1	37	i	i	98	nt
Cc1ccc(NC(=S)N2CCC(c3ccccc3)C2)c(Cl)c1 (centres undefined)	42.1	nt	i	i	nt
C[C@H]1CCCCO[C@H](CN(C)S(=O)(=O)c2ccc(F)cc2)[C@@H](C)CN([C@@H](C)CO)C(=O)c2cc(NC(=O)Nc3ccc(C(F)(F)F)cc3)ccc2O1	nt	i	?	nt	i
CC(=O)c1ccc(N2Cc3ccccc3C2=NC(=O)c2cccs2)cc1	?	i	i	94	i
SMILES	Wnt act	esBAF inh	HIV Env fusion	MITF TRPM1 HTS	miR-122 sensor
Cn1cccc1-c1nc2ccc(NC(=O)c3cccs3)cc2[nH]1	i	64.4	i	i	i
COc1ccc(NC(=O)c2cc3ccccc3cc2O)cc1	35.0	?	i	i	nt
COc1ccc(C(O)c2nc(-c3ccc(N(C)C)cc3)cs2)cc1 (centres undefined)	i	?	i	nt	i
O=C(C[C@H]1C[C@H]2c3cc(NC(=O)c4cccnc4)ccc3O[C@H]2[C@@H](CO)O1)NCc1cccnc1	nt	i	i	nt	i
COc1cccc(NC(=O)c2csc3c2CCCC3)c1	45.9	68.6	i	95.1	i
C[C@@H]1CN([C@@H](C)CO)C(=O)c2cccc(NS(=O)(=O)c3cccs3)c2O[C@@H]1CN(C)Cc1ccc(Cl)c(Cl)c1	nt	i	i	nt	i
COc1cccc(NC(=O)C(=O)NCc2ccncc2)c1	i	52	i	?	i
COc1ccc(S(=O)(=O)Nc2ccc(S(=O)(=O)Nc3ccc(F)cc3)cc2)cc1C	nt	i	nt	i	?
COc1ccc(-c2ccc3c(c2)O[C@@H](CN(C)C)[C@H](C)CN([C@@H](C)CO)S3(=O)=O)cc1	nt	i	i	nt	i
